# Publication PMC7862700, “An all-to-all approach to the identification of sequence-specific readers for epigenetic DNA modifications on cytosine”
# Experiments:
# Experiment in all cases: DAPPL (digital affinity profiling via proximity ligation, sequencing); 10 mM Tris-HCl pH 7.5, 50 mM NaCl, 1 mM DTT, 4% glycerol, room temperature, 30 min; GST-TFs on glutathione beads, 16-mer random dsDNA library, 0.1% formaldehyde crosslink after washing; high values mean tight binding
# Settings in all cases: protein: recombinant; tags: N-terminal GST; dsDNA, one strand shown
# [1] = biological target: T1, ERF (Homo sapiens, UniProt P50548 1-548)
# T1 sequence: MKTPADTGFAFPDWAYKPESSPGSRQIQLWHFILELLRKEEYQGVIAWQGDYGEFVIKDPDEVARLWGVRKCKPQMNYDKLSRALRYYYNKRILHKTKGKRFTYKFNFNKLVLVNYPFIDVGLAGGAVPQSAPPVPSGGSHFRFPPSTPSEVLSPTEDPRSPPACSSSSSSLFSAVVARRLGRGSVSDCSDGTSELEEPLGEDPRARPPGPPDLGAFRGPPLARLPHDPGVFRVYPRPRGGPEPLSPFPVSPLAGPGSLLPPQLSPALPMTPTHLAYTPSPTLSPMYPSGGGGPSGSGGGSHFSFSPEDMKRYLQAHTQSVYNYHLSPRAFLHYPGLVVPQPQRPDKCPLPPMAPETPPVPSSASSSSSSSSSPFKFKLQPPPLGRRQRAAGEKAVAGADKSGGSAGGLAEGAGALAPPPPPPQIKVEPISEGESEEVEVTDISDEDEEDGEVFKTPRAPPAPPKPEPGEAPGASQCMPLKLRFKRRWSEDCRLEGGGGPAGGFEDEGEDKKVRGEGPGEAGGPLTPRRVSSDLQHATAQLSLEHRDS
# Summary of the method: (§1)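 Pools of DNA-barcoded human transcription factors, expressed in yeast as GST fusions on glutathione beads and combined with a tag-only sample, were incubated with 200 nmole of a 16-mer random double-stranded DNA library. Incubation took 30 min at room temperature in Tris/NaCl/DTT/glycerol buffer and was followed by washing, 0.1% formaldehyde crosslinking, proximity ligation (BsaI/T4 ligase, 1 h, 37 °C), PCR amplification and sequencing on an Illumina NextSeq500. Binding signal is the ratio of a hexamer's read frequency for a factor to its frequency for the tag-only sample.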
# [2] = biological target: T2, ETS2 (Homo sapiens, UniProt P15036 1-469)
# T2 sequence: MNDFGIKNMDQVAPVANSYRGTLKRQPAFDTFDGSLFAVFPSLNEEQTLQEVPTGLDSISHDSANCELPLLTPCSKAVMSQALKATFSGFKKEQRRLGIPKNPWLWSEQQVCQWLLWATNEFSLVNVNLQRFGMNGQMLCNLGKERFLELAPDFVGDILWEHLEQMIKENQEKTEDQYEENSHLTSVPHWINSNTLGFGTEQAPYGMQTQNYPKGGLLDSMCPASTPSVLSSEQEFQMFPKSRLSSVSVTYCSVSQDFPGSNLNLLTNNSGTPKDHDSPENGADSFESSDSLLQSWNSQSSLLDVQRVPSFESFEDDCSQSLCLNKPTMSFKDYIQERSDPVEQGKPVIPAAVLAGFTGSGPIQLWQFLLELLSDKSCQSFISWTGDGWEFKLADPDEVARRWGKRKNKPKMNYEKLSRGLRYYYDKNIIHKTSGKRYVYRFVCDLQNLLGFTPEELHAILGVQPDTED
# Summary of the method: as §1
# [3] = biological target: T3, ELF5 (Homo sapiens, UniProt Q9UKW6-2 1-255)
# T3 sequence: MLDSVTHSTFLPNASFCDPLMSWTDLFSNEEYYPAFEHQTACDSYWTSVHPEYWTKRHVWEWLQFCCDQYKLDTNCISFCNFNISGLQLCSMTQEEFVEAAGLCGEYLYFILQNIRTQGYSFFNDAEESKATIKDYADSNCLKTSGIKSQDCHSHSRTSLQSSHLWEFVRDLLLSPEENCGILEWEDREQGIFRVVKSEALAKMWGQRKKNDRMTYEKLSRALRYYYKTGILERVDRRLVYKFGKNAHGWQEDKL
# Summary of the method: as §1
# [4] = biological target: T4, ETV3 (Homo sapiens, UniProt P41162-2 1-143)
# T4 sequence: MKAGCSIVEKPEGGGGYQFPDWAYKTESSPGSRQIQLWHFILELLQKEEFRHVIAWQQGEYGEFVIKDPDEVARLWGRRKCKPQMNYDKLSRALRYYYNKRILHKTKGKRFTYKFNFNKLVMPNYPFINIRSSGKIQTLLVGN
# Summary of the method: as §1
# [5] = biological target: ETV6 (Homo sapiens, UniProt P41212 1-452)
# Summary of the method: as §1
# [6] = biological target: T5, ETV3L (Homo sapiens, UniProt Q6ZN32 1-361)
# T5 sequence: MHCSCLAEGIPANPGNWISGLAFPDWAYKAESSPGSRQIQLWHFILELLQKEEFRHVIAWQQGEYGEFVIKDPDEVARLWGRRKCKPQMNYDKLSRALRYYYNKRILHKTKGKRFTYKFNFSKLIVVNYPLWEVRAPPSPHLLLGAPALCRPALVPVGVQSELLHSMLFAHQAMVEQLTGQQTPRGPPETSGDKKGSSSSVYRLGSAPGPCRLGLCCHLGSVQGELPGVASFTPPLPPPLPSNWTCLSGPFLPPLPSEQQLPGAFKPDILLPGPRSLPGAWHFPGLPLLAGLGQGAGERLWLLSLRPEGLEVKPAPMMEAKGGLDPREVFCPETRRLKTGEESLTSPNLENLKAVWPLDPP
# Summary of the method: as §1
# [7] = biological target: T6, SPDEF (Homo sapiens, UniProt O95238 1-335)
# T6 sequence: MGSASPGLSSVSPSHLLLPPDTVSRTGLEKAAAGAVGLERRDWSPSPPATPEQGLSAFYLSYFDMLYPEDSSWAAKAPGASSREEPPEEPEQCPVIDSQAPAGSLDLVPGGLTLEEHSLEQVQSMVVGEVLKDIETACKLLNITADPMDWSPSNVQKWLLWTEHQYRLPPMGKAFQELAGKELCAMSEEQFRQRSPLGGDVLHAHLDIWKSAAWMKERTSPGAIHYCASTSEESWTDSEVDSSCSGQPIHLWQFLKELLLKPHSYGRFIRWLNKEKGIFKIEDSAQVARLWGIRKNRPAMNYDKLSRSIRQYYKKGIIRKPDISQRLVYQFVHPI
# Summary of the method: as §1
# [8] = biological target: T7, ETV7 (Homo sapiens, UniProt Q9Y603 1-341)
# T7 sequence: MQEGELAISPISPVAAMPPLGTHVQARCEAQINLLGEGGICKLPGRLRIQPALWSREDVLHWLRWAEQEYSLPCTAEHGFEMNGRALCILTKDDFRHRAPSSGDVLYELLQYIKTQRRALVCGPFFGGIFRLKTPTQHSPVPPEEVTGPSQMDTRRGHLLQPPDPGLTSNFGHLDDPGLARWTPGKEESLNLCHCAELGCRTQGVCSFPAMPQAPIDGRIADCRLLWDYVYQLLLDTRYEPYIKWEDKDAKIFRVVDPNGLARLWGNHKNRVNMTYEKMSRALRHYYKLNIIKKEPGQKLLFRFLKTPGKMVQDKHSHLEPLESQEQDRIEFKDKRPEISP
# Summary of the method: as §1
# Sequence of ETV6 (P41212 whole entry): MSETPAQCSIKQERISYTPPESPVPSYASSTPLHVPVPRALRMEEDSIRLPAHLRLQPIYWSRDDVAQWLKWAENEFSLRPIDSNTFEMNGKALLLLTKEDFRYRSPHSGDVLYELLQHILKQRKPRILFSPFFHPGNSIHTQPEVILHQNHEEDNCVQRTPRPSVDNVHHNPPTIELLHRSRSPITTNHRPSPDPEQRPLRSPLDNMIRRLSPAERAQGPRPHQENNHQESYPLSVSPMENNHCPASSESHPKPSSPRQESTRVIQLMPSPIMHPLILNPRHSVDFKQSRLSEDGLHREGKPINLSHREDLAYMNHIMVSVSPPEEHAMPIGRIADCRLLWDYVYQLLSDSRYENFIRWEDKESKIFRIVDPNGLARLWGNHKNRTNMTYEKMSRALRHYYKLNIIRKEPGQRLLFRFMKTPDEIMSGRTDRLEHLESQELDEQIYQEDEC
Sequence,binding signal [1],binding signal [2],binding signal [3],binding signal [4],binding signal [5],binding signal [6],binding signal [7],binding signal [8]
CTGTAA,"1.2 fold enrichment (6-mer frequency, TF over GST control)","1.09 fold enrichment (6-mer frequency, TF over GST control)","1.03 fold enrichment (6-mer frequency, TF over GST control)","1.12 fold enrichment (6-mer frequency, TF over GST control)","1.03 fold enrichment (6-mer frequency, TF over GST control)",,,
GTTAAA,"1.09 fold enrichment (6-mer frequency, TF over GST control)",,,"1.04 fold enrichment (6-mer frequency, TF over GST control)","1.08 fold enrichment (6-mer frequency, TF over GST control)","1.04 fold enrichment (6-mer frequency, TF over GST control)",,
CGGTAT,"1.02 fold enrichment (6-mer frequency, TF over GST control)","1.01 fold enrichment (6-mer frequency, TF over GST control)","1.1 fold enrichment (6-mer frequency, TF over GST control)","1.05 fold enrichment (6-mer frequency, TF over GST control)","1.06 fold enrichment (6-mer frequency, TF over GST control)",,"1.32 fold enrichment (6-mer frequency, TF over GST control)",
CGACGT,"1.17 fold enrichment (6-mer frequency, TF over GST control)","1.05 fold enrichment (6-mer frequency, TF over GST control)","1.11 fold enrichment (6-mer frequency, TF over GST control)","1.09 fold enrichment (6-mer frequency, TF over GST control)","1.08 fold enrichment (6-mer frequency, TF over GST control)",,"1.02 fold enrichment (6-mer frequency, TF over GST control)","1.2 fold enrichment (6-mer frequency, TF over GST control)"
GAATTA,"1.06 fold enrichment (6-mer frequency, TF over GST control)","1.05 fold enrichment (6-mer frequency, TF over GST control)","1.03 fold enrichment (6-mer frequency, TF over GST control)","1.1 fold enrichment (6-mer frequency, TF over GST control)","1.08 fold enrichment (6-mer frequency, TF over GST control)",,"1.01 fold enrichment (6-mer frequency, TF over GST control)","1.06 fold enrichment (6-mer frequency, TF over GST control)"
AATGGA,,"1.09 fold enrichment (6-mer frequency, TF over GST control)",,,"1.12 fold enrichment (6-mer frequency, TF over GST control)","1.08 fold enrichment (6-mer frequency, TF over GST control)",,"1.03 fold enrichment (6-mer frequency, TF over GST control)"
TGCCGA,,"1.08 fold enrichment (6-mer frequency, TF over GST control)",,"1.22 fold enrichment (6-mer frequency, TF over GST control)","1.28 fold enrichment (6-mer frequency, TF over GST control)","1.14 fold enrichment (6-mer frequency, TF over GST control)","1.05 fold enrichment (6-mer frequency, TF over GST control)","1.15 fold enrichment (6-mer frequency, TF over GST control)"
CACGCG,,"1.13 fold enrichment (6-mer frequency, TF over GST control)","1.17 fold enrichment (6-mer frequency, TF over GST control)","1.09 fold enrichment (6-mer frequency, TF over GST control)","1.18 fold enrichment (6-mer frequency, TF over GST control)","1.22 fold enrichment (6-mer frequency, TF over GST control)","1.23 fold enrichment (6-mer frequency, TF over GST control)","1.13 fold enrichment (6-mer frequency, TF over GST control)"
TGTGAC,,"1.14 fold enrichment (6-mer frequency, TF over GST control)","1.1 fold enrichment (6-mer frequency, TF over GST control)","1.17 fold enrichment (6-mer frequency, TF over GST control)","1.07 fold enrichment (6-mer frequency, TF over GST control)","1.22 fold enrichment (6-mer frequency, TF over GST control)","1.2 fold enrichment (6-mer frequency, TF over GST control)","1.12 fold enrichment (6-mer frequency, TF over GST control)"
CTAGGC,,"1.01 fold enrichment (6-mer frequency, TF over GST control)","1.04 fold enrichment (6-mer frequency, TF over GST control)","1.09 fold enrichment (6-mer frequency, TF over GST control)","1.06 fold enrichment (6-mer frequency, TF over GST control)","1.07 fold enrichment (6-mer frequency, TF over GST control)","1 fold enrichment (6-mer frequency, TF over GST control)","1.2 fold enrichment (6-mer frequency, TF over GST control)"
GCAATG,"1.02 fold enrichment (6-mer frequency, TF over GST control)",,,"1.03 fold enrichment (6-mer frequency, TF over GST control)","1.12 fold enrichment (6-mer frequency, TF over GST control)",,,"1.14 fold enrichment (6-mer frequency, TF over GST control)"
AAATCG,,,,"1.03 fold enrichment (6-mer frequency, TF over GST control)","1.05 fold enrichment (6-mer frequency, TF over GST control)","1.09 fold enrichment (6-mer frequency, TF over GST control)",,"1.08 fold enrichment (6-mer frequency, TF over GST control)"
TGGGTT,,"1.06 fold enrichment (6-mer frequency, TF over GST control)","1.01 fold enrichment (6-mer frequency, TF over GST control)","1.02 fold enrichment (6-mer frequency, TF over GST control)","1 fold enrichment (6-mer frequency, TF over GST control)","1.17 fold enrichment (6-mer frequency, TF over GST control)","1.05 fold enrichment (6-mer frequency, TF over GST control)",
AACGTT,,"1.17 fold enrichment (6-mer frequency, TF over GST control)","1.16 fold enrichment (6-mer frequency, TF over GST control)","1.11 fold enrichment (6-mer frequency, TF over GST control)","1.19 fold enrichment (6-mer frequency, TF over GST control)","1.11 fold enrichment (6-mer frequency, TF over GST control)","1.12 fold enrichment (6-mer frequency, TF over GST control)","1.1 fold enrichment (6-mer frequency, TF over GST control)"
